Active and inactive are the calls of the source. No rule for the calls is given here.

Results on 40 compounds are retold here after PubChem BioAssay.

The subject of the experiment is Aerobactin synthetase IucA (Klebsiella pneumoniae hvKP1). As to the kind of experiment: Biochemical IucA enzyme inhibition primary screen of the Spectrum library (AID 1346200).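 Also: 100% = wells without compound and 0% = wells lacking enzyme.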 Conditions: malachite green pyrophosphate, A620, at 8 µM, active compounds read low.
Regarding `c1coc(CNc2ncnc3nc[nH]c23)c1`, the activity remaining is 116% (inactive).

As for `O=C(O)CC(O)(CC(=O)O)C(=O)O`, the activity remaining was 123% (inactive).

With `COc1c(O)cc(O)cc1O`, the activity remaining was 116% (inactive).

`O=c1[nH]cnc2c1ncn2C1O[C@H](CO)[C@@H](O)[C@H]1O` (stereo not given in full): the activity remaining is 112% (inactive).

With `NC(Cc1c[nH]c2ccccc12)C(=O)O` (stereo not given), the activity remaining is 107% (inactive).

As for `NCCC(=O)N[C@@H](Cc1cnc[nH]1)C(=O)O`, the activity remaining was 106% (inactive).

Turning to `CC(=O)Oc1ccccc1C(=O)Oc1ccccc1C(=O)O`, the activity remaining is 97.5% (inactive).

Regarding `NC[C@H]1O[C@H](OC2[C@@H](N)C[C@@H](N)[C@H](O[C@H]3O[C@H](CO)[C@@H](O)[C@H](N)[C@H]3O)[C@H]2O)[C@H](O)[C@@H](O)[C@@H]1O` (stereo not given in full), the activity remaining was 97% (inactive).

In the case of `CC1=C(CCC(=O)O)c2cc3nc(cc4[nH]c(cc5[nH]c(cc1n2)c(C)c5C(C)O)c(C)c4C(C)O)C(C)=C3CCC(=O)O` (stereo not given), the activity remaining was 107% (inactive).

As to `CC(C)NCC(O)c1ccc(O)c(O)c1` (stereo not given), the activity remaining was 82.7% (inactive).

On to `CC1=C(/C=C/C(C)=C/C=C/C(C)=C/C=C/C=C(C)/C=C/C=C(C)/C=C/C2=C(C)CCCC2(C)C)C(C)(C)CCC1`, for which the activity remaining was 123% (inactive).

In the case of `CC(C)c1ccc2c(c1)CCC1[C@](C)(CN)CCC[C@]21C` (stereo not given in full), the activity remaining was 111% (inactive).

As to `CC1O[C@@H](Oc2c(-c3ccc(O)c(O)c3)oc3cc(O)cc(O)c3c2=O)[C@H](O)[C@H](O)[C@H]1O` (stereo not given in full), the activity remaining is 111% (inactive).

Take `CCCCC1(COC(=O)CCC(=O)O)C(=O)N(c2ccccc2)N(c2ccccc2)C1=O`: the activity remaining is 110% (inactive).

In the case of `O=C(O)c1ccccc1Nc1cccc(C(F)(F)F)c1`, the activity remaining is 116% (inactive).

Regarding `OC[C@@H](O)C(O[C@@H]1O[C@H](CO)[C@H](O)[C@H](O)[C@H]1O)[C@H](O)[C@@H](O)CO` (stereo not given in full), the activity remaining was 116% (inactive).

As to `O=C(OC[C@H]1O[C@H](OC(=O)c2cc(O)c(O)c(OC(=O)c3cc(O)c(O)c(O)c3)c2)[C@H](OC(=O)c2cc(O)c(O)c(OC(=O)c3cc(O)c(O)c(O)c3)c2)[C@@H](OC(=O)c2cc(O)c(O)c(OC(=O)c3cc(O)c(O)c(O)c3)c2)[C@@H]1OC(=O)c1cc(O)c(O)c(OC(=O)c2cc(O)c(O)c(O)c2)c1)c1cc(O)c(O)c(OC(=O)c2cc(O)c(O)c(O)c2)c1`, the activity remaining was 100% (inactive).

With `C#CCCCCCCCCCCCC(=O)CC(O)COC(C)=O` (stereo not given), the activity remaining was 122% (inactive).

In the case of `O=C1CC(c2ccc(O)c(O)c2)Oc2cc(O)cc(O)c21` (stereo not given), the activity remaining is 109% (inactive).

`CC(C)=CCOc1cc2oc(=O)ccc2cc1O`: the activity remaining is 109% (inactive).

Regarding `NC[C@@H]1O[C@H](O[C@@H]2[C@@H](CO)OC(O[C@@H]3[C@@H](O)[C@H](N)C[C@H](N)[C@H]3O[C@H]3O[C@H](CO)[C@@H](O)[C@H](O)[C@H]3N)[C@@H]2O)[C@H](N)[C@@H](O)[C@@H]1O` (stereo not given in full), the activity remaining is 97.1% (inactive).

As to `Cc1ccc2c(c1)CC[C@H]1CC(=O)CC[C@]21C`, the activity remaining was 112% (inactive).

`c1ccc2[nH]c(-c3cscn3)nc2c1`: the activity remaining was 111% (inactive).

In the case of `Nc1ccc(C(=O)O)c(O)c1`, the activity remaining was 108% (inactive).

Turning to `O=C(O)CCC(=O)c1ccc(-c2ccccc2)cc1`, the activity remaining was 115% (inactive).

As for `C#C[C@]1(O)CCC2C3CCC4=CC(=O)CC[C@@H]4C3CC[C@@]21CC` (stereo not given in full), the activity remaining is 123% (inactive).

Consider `CC1(O)CC2C(CC1O)C2(C)C` (stereo not given), for which the activity remaining is 125% (inactive).

On to `CN[C@H]1C[C@@H](N)[C@H](O)[C@@H](O[C@@H]2O[C@H](CO)[C@@H]3OC4(O[C@@H]3[C@@H]2O)O[C@H](C(N)CO)[C@H](O)[C@H](O)[C@H]4O)[C@@H]1O` (stereo not given in full), for which the activity remaining is 122% (inactive).

In the case of `CC(=O)O[C@H]1CC[C@@]2(C)C(C[C@H](OC(C)=O)[C@@]3(C)C4=CC(=O)OC(c5ccoc5)[C@]4(C)CCC23)C1(C)C` (stereo not given in full), the activity remaining is 119% (inactive).

In the case of `C[C@@H]1CC2C3C[C@H](F)C4=CC(=O)C=C[C@]4(C)[C@@]3(F)[C@@H](O)C[C@]2(C)[C@@]1(O)C(=O)COC(=O)C(C)(C)C` (stereo not given in full), the activity remaining was 98.9% (inactive).

As to `O=C(O[C@@H]1Cc2c(O)cc(O)cc2O[C@@H]1c1cc(O)c(O)c(O)c1)c1cc(O)c(O)c(O)c1`, the activity remaining was 113% (inactive).

For `CCCCC(=O)Oc1ccccc1C(=O)O`, the activity remaining is 85.8% (inactive).

For `C[C@H]1[C@H](NC(=O)/C(=N/OC(C)(C)C(=O)O)c2csc(N)n2)C(=O)N1S(=O)(=O)O` (stereo in doubt), the activity remaining is 113% (inactive).

Consider `COc1cc(C)c(C(=O)Oc2cc(C)c(C(=O)O)c(O)c2C)c(OC)c1C`, for which the activity remaining is 91.1% (inactive).

Regarding `COc1ccc2c(=O)c(CC(=O)O)coc2c1`, the activity remaining is 117% (inactive).

With `NC(=O)N/N=C/c1ccc([N+](=O)[O-])o1`, the activity remaining was 94.6% (inactive).

As for `CC(=O)O[C@@H]1CC2C(C)(C)C(=O)[C@@H]3O[C@@H]3[C@]2(C)C2CC[C@]3(C)C(=CC(=O)O[C@H]3c3ccoc3)[C@@]21C` (stereo not given in full), the activity remaining was 99.4% (inactive).

For `COc1ccc2c(=O)ccoc2c1`, the activity remaining was 120% (inactive).

For the compound `CC(=O)Oc1cc(OC(C)=O)c2c(c1)O[C@H](c1ccc(OC(C)=O)c(OC(C)=O)c1)[C@H](OC(C)=O)C2`, the activity remaining was 108% (inactive).

Consider `CC1OC(O[C@H]2/C=C/C=C/C=C/C=C/C=C/C=C/C=C/[C@H](C)[C@@H](O)[C@@H](C)[C@H](C)OC(=O)CC(O)CC(O)CCC(O)C(O)CC(O)CC3(O)C[C@H](O)C(C(=O)O)C(C2)O3)C(O)[C@H](N)C1O` (stereo not given in full), for which the activity remaining was 89.3% (inactive).
